{
  "source": "the supplement of paper PMC4206461",
  "data": [
    {"system": "Pseudomonas aeruginosa PA14 dppA1-A5 penta mutant + pBBR5.DppA1 (PA14_58350)", "assay": "respiration area under curve with compound as sole nitrogen source, 24 h (OmniLog AUC (arbitrary units)); higher = more respiration / better utilisation as nitrogen source, active = 2000 or more", "details": "plate: PM8", "method": "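Biolog Phenotype MicroArray plates PM6-PM8: each di/tripeptide is the sole nitrogen source. Tetrazolium reduction was read in the OmniLog for 24 h at 37°C and summarised as area under the respiration curve (arbitrary units). Values below 2000 count as no respiration. Strain is the SBP penta mutant complemented with DppA1 on a plasmid under its native promoter. Lys/His/Cys peptides are excluded.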", "values": [
      {"compound": "N[C@@H](Cc1ccc(O)cc1)C(=O)NCC(=O)NCC(=O)O", "respiration area under curve": "9440 (active)"}
    ]}
  ]
}
